# Out of some 5,500 compounds screened, about 2,000 (36%) were called active. About 18% were inconclusive and are not listed. The list shows a part of the results. Values without a mark were called inactive. Cut-off read from the data, not from the text of the source: active = normalized growth mostly below about 0.91 (no sharp cut-off); inconclusive = no clear call, values can overlap the other calls; inactive = mostly above about 0.92.
# Test: chemical genetic growth profiling, strain panel (AID 1159580);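 note: tested at 20 µM; growth read once vehicle control cultures reached saturation at 30 °C; 1 = growth at the plate median or of vehicle wells; lower values mean less growth of the strain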
# Conditions: S. cerevisiae deletion strains, growth OD
compound,measurement,setting,value
COc1c2c(c(CC=C(C)C)c3oc(=O)c(-c4ccc(O)cc4)c(O)c13)OC(C)(C)C=C2,normalized growth,"locus YAL013W, strain DEP1, active compounds read low",0.307 (active)
same,normalized growth,"locus YAL021C, strain ccr4, active compounds read low",0.989
same,normalized growth,"locus YAL026C, strain drs2, active compounds read low",0.87 (active)
same,normalized growth,"locus YAL030W, strain snc1, active compounds read low",0.916 (active)
same,normalized growth,"locus YBL061C, strain skt5, active compounds read low",0.846 (active)
same,normalized growth,"locus YBR009C, strain hhf1, active compounds read low",0.656 (active)
same,normalized growth,"locus YBR021W, strain FUR4, active compounds read low",0.849
same,normalized growth,"locus YBR023C, strain chs3, active compounds read low",0.854 (active)
same,normalized growth,"locus YBR171W, strain sec66, active compounds read low",0.989
same,normalized growth,"locus YBR229C, strain ROT2, active compounds read low",0.997
same,normalized growth,"locus YBR231C, strain swc5, active compounds read low",0.857 (active)
same,normalized growth,"locus YBR279W, strain paf1, active compounds read low",0.972
same,normalized growth,"locus YCL011C, strain gbp2, active compounds read low",0.759 (active)
same,normalized growth,"locus YCL016C, strain dcc1, active compounds read low",0.938
same,normalized growth,"locus YCL029C, strain bik1, active compounds read low",0.677 (active)
same,normalized growth,"locus YCL061C, strain MRC1, active compounds read low",0.816 (active)
same,normalized growth,"locus YCL069W, strain vba3, active compounds read low",0.812 (active)
same,normalized growth,"locus YCR088W, strain abp1, active compounds read low",0.944
same,normalized growth,"locus YDL005C, strain med2, active compounds read low",0.925
same,normalized growth,"locus YDL035C, strain GPR1, active compounds read low",0.861
same,normalized growth,"locus YDL040C, strain nat1, active compounds read low",0.992
same,normalized growth,"locus YDL074C, strain BRE1, active compounds read low",0.325 (active)
same,normalized growth,"locus YDL101C, strain DUN1, active compounds read low",0.862 (active)
same,normalized growth,"locus YDL185W, strain tfp1, active compounds read low",1.02
same,normalized growth,"locus YDL192W, strain arf1, active compounds read low",0.414 (active)
same,normalized growth,"locus YDR001C, strain nth1, active compounds read low",0.989
same,normalized growth,"locus YDR069C, strain doa4, active compounds read low",1.01
same,normalized growth,"locus YDR101C, strain arx1, active compounds read low",0.775 (active)
same,normalized growth,"locus YDR137W, strain rgp1, active compounds read low",0.819 (active)
same,normalized growth,"locus YDR150W, strain NUM1, active compounds read low",1.01
same,normalized growth,"locus YDR159W, strain sac3, active compounds read low",0.383 (active)
same,normalized growth,"locus YDR162C, strain NBP2, active compounds read low",0.642 (active)
same,normalized growth,"locus YDR195W, strain ref2",0.459 (active)
same,normalized growth,"locus YDR297W, strain sur2, active compounds read low",0.847 (active)
same,normalized growth,"locus YDR318W, strain mcm21, active compounds read low",0.681 (active)
same,normalized growth,"locus YDR334W, strain swr1, active compounds read low",0.99
same,normalized growth,"locus YDR335W, strain msn5, active compounds read low",0.851 (active)
same,normalized growth,"locus YDR388W, active compounds read low",0.912 (active)
same,normalized growth,"locus YDR392W, strain spt3, active compounds read low",0.103 (active)
same,normalized growth,"locus YDR502C, strain sam2, active compounds read low",0.768 (active)
same,normalized growth,"locus YEL003W, strain gim4, active compounds read low",0.766 (active)
same,normalized growth,"locus YEL037C, strain rad23, active compounds read low",0.992
same,normalized growth,"locus YEL061C, strain CIN8 (second series), active compounds read low",0.765 (active)
same,normalized growth,"locus YER015W, strain faa2, active compounds read low",0.845 (active)
same,normalized growth,"locus YER016W, strain bim1, active compounds read low",0.969
same,normalized growth,"locus YER110C, active compounds read low",0.938
same,normalized growth,"locus YER111C, strain swi4, active compounds read low",0.518 (active)
same,normalized growth,"locus YER155C, strain BEM2 (second series), active compounds read low",0.536 (active)
same,normalized growth,"locus YER155C, strain BEM2, active compounds read low",0.277 (active)
same,normalized growth,"locus YER167W, strain BCK2, active compounds read low",0.806 (active)
same,normalized growth,"locus YFR010W, strain ubp6, active compounds read low",0.977
same,normalized growth,"locus YGL078C, strain dbp3, active compounds read low",0.98
same,normalized growth,"locus YGL086W, strain mad1, active compounds read low",0.683 (active)
same,normalized growth,"locus YGL167C, strain pmr1, active compounds read low",0.976
same,normalized growth,"locus YGL173C, strain kem1, active compounds read low",0.9 (active)
same,normalized growth,"locus YGL227W, strain vid30, active compounds read low",0.765 (active)
same,normalized growth,"locus YGL240W, strain doc1, active compounds read low",0.903
same,normalized growth,"locus YGL248W, strain PDE1, active compounds read low",0.763 (active)
same,normalized growth,"locus YGL253W, strain hxk2, active compounds read low",0.838 (active)
same,normalized growth,"locus YGR078C, strain PAC10, active compounds read low",0.633 (active)
same,normalized growth,"locus YGR135W, strain pre9, active compounds read low",0.907
same,normalized growth,"locus YGR229C, strain SMI1, active compounds read low",0.409 (active)
same,normalized growth,"locus YGR252W, strain gcn5, active compounds read low",0.696 (active)
same,normalized growth,"locus YHR013C, strain ard1, active compounds read low",1.03
same,normalized growth,"locus YHR027C, strain rpn1, active compounds read low",0.942
same,normalized growth,"locus YHR079C, strain IRE1 (second series), active compounds read low",0.868 (active)
same,normalized growth,"locus YHR094C, strain hxt1, active compounds read low",0.832 (active)
same,normalized growth,"locus YHR129C, strain ARP1, active compounds read low",0.61 (active)
same,normalized growth,"locus YHR142W, strain chs7, active compounds read low",0.512 (active)
same,normalized growth,"locus YHR200W, strain rpn10, active compounds read low",0.889 (active)
same,normalized growth,"locus YIL066C, strain RNR3, active compounds read low",0.708 (active)
same,normalized growth,"locus YIL073C, strain SPO22, active compounds read low",0.963
same,normalized growth,"locus YIL125W, strain kgd1, active compounds read low",0.911 (active)
same,normalized growth,"locus YIR030C, strain dcg1, active compounds read low",0.773 (active)
same,normalized growth,"locus YJL092W, strain hpr5, active compounds read low",0.932
same,normalized growth,"locus YJL095W, strain BCK1 (second series), active compounds read low",0.799 (active)
same,normalized growth,"locus YJL095W, strain BCK1, active compounds read low",0.352 (active)
same,normalized growth,"locus YJL115W, strain asf1, active compounds read low",1.02
same,normalized growth,"locus YJL129C, strain trk1, active compounds read low",0.648 (active)
same,normalized growth,"locus YJL134W, strain LCB3, active compounds read low",0.977
same,normalized growth,"locus YJL154C, strain vps35, active compounds read low",0.982
same,normalized growth,"locus YJL164C, strain tpk1, active compounds read low",0.747 (active)
same,normalized growth,"locus YJL166W, strain qcr8, active compounds read low",0.679 (active)
same,normalized growth,"locus YJL168C, strain set2, active compounds read low",0.985
same,normalized growth,"locus YJL187C, strain SWE1 (second series), active compounds read low",0.837 (active)
same,normalized growth,"locus YJL187C, strain SWE1, active compounds read low",0.877 (active)
same,normalized growth,"locus YKL009W, strain mrt4, active compounds read low",0.925
same,normalized growth,"locus YKL068W, active compounds read low",0.982
same,normalized growth,"locus YKL085W, strain MDH1 (second series), active compounds read low",0.909 (active)
same,normalized growth,"locus YKL085W, strain MDH1, active compounds read low",0.909 (active)
same,normalized growth,"locus YKL160W, strain elf1, active compounds read low",0.95
same,normalized growth,"locus YKL190W, strain CNB1, active compounds read low",0.851 (active)
same,normalized growth,"locus YKR001C, strain vps1, active compounds read low",0.381 (active)
same,normalized growth,"locus YKR026C, strain gcn3, active compounds read low",0.971
same,normalized growth,"locus YKR091W, strain srl3, active compounds read low",0.991
same,normalized growth,"locus YLL001W, strain dnm1, active compounds read low",0.848 (active)
same,normalized growth,"locus YLL026W, active compounds read low",0.848 (active)
same,normalized growth,"locus YLL041C, strain sdh2, active compounds read low",0.984
same,normalized growth,"locus YLR027C, strain aat2, active compounds read low",0.72 (active)
same,normalized growth,"locus YLR039C, strain RIC1, active compounds read low",0.444 (active)
same,normalized growth,"locus YLR058C, strain SHM2, active compounds read low",0.782 (active)
same,normalized growth,"locus YLR102C, strain apc9, active compounds read low",0.847 (active)
same,normalized growth,"locus YLR221C, strain rsa3, active compounds read low",0.674 (active)
same,normalized growth,"locus YLR258W, strain gsy2, active compounds read low",0.824 (active)
same,normalized growth,"locus YLR262C, strain YPT6 (second series), active compounds read low",0.584 (active)
same,normalized growth,"locus YLR268W, strain sec22, active compounds read low",0.693 (active)
same,normalized growth,"locus YLR320W, strain mms22, active compounds read low",0.65 (active)
same,normalized growth,"locus YLR342W, strain FKS1 (second series), active compounds read low",0.812
same,normalized growth,"locus YLR342W, strain FKS1, active compounds read low",0.907 (active)
same,normalized growth,"locus YLR357W, strain rsc2, active compounds read low",1.01
same,normalized growth,"locus YLR370C, strain arc18, active compounds read low",0.965
same,normalized growth,"locus YLR371W, strain rom2, active compounds read low",0.519 (active)
same,normalized growth,"locus YLR384C, strain iki3, active compounds read low",1
same,normalized growth,"locus YLR418C, strain cdc73, active compounds read low",0.214 (active)
same,normalized growth,"locus YML016C, strain PPZ1, active compounds read low",0.904 (active)
same,normalized growth,"locus YML032C, strain rad52, active compounds read low",0.63 (active)
same,normalized growth,"locus YML120C, strain ndi1, active compounds read low",0.467 (active)
same,normalized growth,"locus YML124C, strain tub3, active compounds read low",0.858 (active)
same,normalized growth,"locus YMR058W, strain fet3, active compounds read low",0.834 (active)
same,normalized growth,"locus YMR078C, strain ctf18, active compounds read low",0.537 (active)
same,normalized growth,"locus YMR125W, strain sto1, active compounds read low",0.866 (active)
same,normalized growth,"locus YMR129W, active compounds read low",0.915 (active)
same,normalized growth,"locus YMR205C, strain PFK2, active compounds read low",0.664 (active)
same,normalized growth,"locus YMR223W, strain ubp8, active compounds read low",0.792 (active)
same,normalized growth,"locus YMR231W, strain pep5, active compounds read low",0.999
same,normalized growth,"locus YMR263W, strain SAP30, active compounds read low",0.866 (active)
same,normalized growth,"locus YMR307W, strain GAS1, active compounds read low",0.48 (active)
same,normalized growth,"locus YNL067W, strain RPL9B, active compounds read low",0.938
same,normalized growth,"locus YNL071W, strain lat1, active compounds read low",0.484 (active)
same,normalized growth,"locus YNL128W, strain TEP1, active compounds read low",0.906
same,normalized growth,"locus YNL209W, strain ssb2, active compounds read low",0.935
same,normalized growth,"locus YNL233W, strain BNI4, active compounds read low",0.635 (active)
same,normalized growth,"locus YNL248C, strain rpa49, active compounds read low",0.973
same,normalized growth,"locus YNL250W, strain rad50, active compounds read low",1.05
same,normalized growth,"locus YNL271C, strain bni1, active compounds read low",0.976
same,normalized growth,"locus YNL298W, strain CLA4, active compounds read low",0.95
same,normalized growth,"locus YNL307C, strain MCK1, active compounds read low",0.24 (active)
same,normalized growth,"locus YNL322C, strain KRE1 (second series), active compounds read low",1.03
same,normalized growth,"locus YNL322C, strain KRE1, active compounds read low",0.88 (active)
same,normalized growth,"locus YNR049C, strain mso1, active compounds read low",0.987
same,normalized growth,"locus YNR052C, strain pop2, active compounds read low",0.546 (active)
same,normalized growth,"locus YOL012C, strain htz1",0.365
same,normalized growth,"locus YOL147C, strain pex11, active compounds read low",0.481 (active)
same,normalized growth,"locus YOR001W, strain rrp6, active compounds read low",0.797 (active)
same,normalized growth,"locus YOR061W, strain CKA2, active compounds read low",0.939
same,normalized growth,"locus YOR069W, strain VPS5, active compounds read low",0.896 (active)
same,normalized growth,"locus YOR070C, strain gyp1, active compounds read low",0.793 (active)
same,normalized growth,"locus YOR080W, strain dia2, active compounds read low",0.946
same,normalized growth,"locus YOR083W, strain WHI5, active compounds read low",0.876 (active)
same,normalized growth,"locus YOR106W, strain vam3, active compounds read low",0.883
same,normalized growth,"locus YOR136W, strain idh2, active compounds read low",0.867 (active)
same,normalized growth,"locus YOR144C, strain elg1, active compounds read low",0.592 (active)
same,normalized growth,"locus YOR184W, strain ser1, active compounds read low",0.217 (active)
same,normalized growth,"locus YOR265W, strain rbl2, active compounds read low",0.919 (active)
same,normalized growth,"locus YOR270C, strain vph1, active compounds read low",0.549 (active)
same,normalized growth,"locus YOR290C, strain snf2, active compounds read low",0.631 (active)
same,normalized growth,"locus YOR316C, strain cot1, active compounds read low",0.924
same,normalized growth,"locus YPL051W, strain arl3, active compounds read low",0.787 (active)
same,normalized growth,"locus YPL078C, strain atp4, active compounds read low",0.802 (active)
same,normalized growth,"locus YPL106C, strain sse1, active compounds read low",0.913
same,normalized growth,"locus YPL240C, strain hsp82, active compounds read low",0.853 (active)
same,normalized growth,"locus YPR119W, strain clb2, active compounds read low",0.735 (active)
same,normalized growth,"locus YPR141C, strain kar3, active compounds read low",0.977
same,normalized growth,"locus YPR163C, strain tif3, active compounds read low",0.463 (active)
same,normalized growth,"locus YPR167C, strain met16, active compounds read low",0.751 (active)
same,normalized growth,"strain wtn01, active compounds read low",0.747 (active)
